# Measured values taken from PubChem BioAssay AID1159580 (chemical genetic matrix, 2015).
# About 2,000 (36%) of roughly 5,500 compounds were called active. Inconclusive results (about 18%) are left out. The list shows a part of the results. Unmarked numbers belong to inactive results. Rule as the data show it: active = normalized growth mostly below about 0.91 (no sharp cut-off); inconclusive = no clear call, values can overlap the other calls; inactive = mostly above about 0.92.
# Experiment: chemical genetic growth profiling, strain panel (AID 1159580);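 also: tested at 20 µM; growth read once vehicle control cultures reached saturation at 30 °C; 1 = growth at the plate median or of vehicle wells; lower values mean less growth of the strain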
# Conditions: growth OD
structure (smiles),measurement,setting,value
CC(C(=O)O)c1ccc2c(c1)[nH]c1ccc(Cl)cc12 (configuration not stated),normalized growth,"S. cerevisiae deletion strains, locus YJR075W, strain HOC1, active compounds read low",1.01
same,normalized growth,"S. cerevisiae deletion strains, locus YKL009W, strain mrt4, active compounds read low",0.975
same,normalized growth,"S. cerevisiae deletion strains, locus YKL068W, active compounds read low",0.964
same,normalized growth,"S. cerevisiae deletion strains, locus YKL085W, strain MDH1 (second series), active compounds read low",0.95
same,normalized growth,"S. cerevisiae deletion strains, locus YKL085W, strain MDH1, active compounds read low",0.95
same,normalized growth,"S. cerevisiae deletion strains, locus YKL160W, strain elf1, active compounds read low",0.941
same,normalized growth,"S. cerevisiae deletion strains, locus YKL190W, strain CNB1, active compounds read low",1.01
same,normalized growth,"S. cerevisiae deletion strains, locus YKR001C, strain vps1, active compounds read low",0.937
same,normalized growth,"S. cerevisiae deletion strains, locus YKR026C, strain gcn3, active compounds read low",0.983
same,normalized growth,"S. cerevisiae deletion strains, locus YKR091W, strain srl3, active compounds read low",0.988
same,normalized growth,"S. cerevisiae deletion strains, locus YLL001W, strain dnm1, active compounds read low",1
same,normalized growth,"S. cerevisiae deletion strains, locus YLL026W, active compounds read low",0.978
same,normalized growth,"S. cerevisiae deletion strains, locus YLL041C, strain sdh2, active compounds read low",1
same,normalized growth,"S. cerevisiae deletion strains, locus YLR027C, strain aat2, active compounds read low",0.992
same,normalized growth,"S. cerevisiae deletion strains, locus YLR039C, strain RIC1, active compounds read low",0.977
same,normalized growth,"S. cerevisiae deletion strains, locus YLR058C, strain SHM2, active compounds read low",1
same,normalized growth,"S. cerevisiae deletion strains, locus YLR102C, strain apc9, active compounds read low",0.991
same,normalized growth,"S. cerevisiae deletion strains, locus YLR113W, strain HOG1, active compounds read low",0.248 (active)
same,normalized growth,"S. cerevisiae deletion strains, locus YLR221C, strain rsa3, active compounds read low",0.986
same,normalized growth,"S. cerevisiae deletion strains, locus YLR258W, strain gsy2, active compounds read low",0.976
same,normalized growth,"S. cerevisiae deletion strains, locus YLR262C, strain YPT6 (second series), active compounds read low",0.94
same,normalized growth,"S. cerevisiae deletion strains, locus YLR262C, strain YPT6, active compounds read low",0.989
same,normalized growth,"S. cerevisiae deletion strains, locus YLR268W, strain sec22, active compounds read low",0.992
same,normalized growth,"S. cerevisiae deletion strains, locus YLR320W, strain mms22, active compounds read low",0.937
same,normalized growth,"S. cerevisiae deletion strains, locus YLR330W, strain CHS5, active compounds read low",0.998
same,normalized growth,"S. cerevisiae deletion strains, locus YLR342W, strain FKS1 (second series), active compounds read low",0.987
same,normalized growth,"S. cerevisiae deletion strains, locus YLR342W, strain FKS1, active compounds read low",0.966
same,normalized growth,"S. cerevisiae deletion strains, locus YLR357W, strain rsc2, active compounds read low",0.923
same,normalized growth,"S. cerevisiae deletion strains, locus YLR370C, strain arc18, active compounds read low",0.972
same,normalized growth,"S. cerevisiae deletion strains, locus YLR371W, strain rom2, active compounds read low",0.984
same,normalized growth,"S. cerevisiae deletion strains, locus YLR384C, strain iki3, active compounds read low",0.964
same,normalized growth,"S. cerevisiae deletion strains, locus YLR418C, strain cdc73, active compounds read low",0.962
same,normalized growth,"S. cerevisiae deletion strains, locus YML016C, strain PPZ1, active compounds read low",1.01
same,normalized growth,"S. cerevisiae deletion strains, locus YML032C, strain rad52, active compounds read low",0.965
same,normalized growth,"S. cerevisiae deletion strains, locus YML120C, strain ndi1, active compounds read low",0.985
same,normalized growth,"S. cerevisiae deletion strains, locus YML124C, strain tub3, active compounds read low",0.981
same,normalized growth,"S. cerevisiae deletion strains, locus YMR058W, strain fet3, active compounds read low",1
same,normalized growth,"S. cerevisiae deletion strains, locus YMR078C, strain ctf18, active compounds read low",0.983
same,normalized growth,"S. cerevisiae deletion strains, locus YMR125W, strain sto1, active compounds read low",0.969
same,normalized growth,"S. cerevisiae deletion strains, locus YMR129W, active compounds read low",0.995
same,normalized growth,"S. cerevisiae deletion strains, locus YMR205C, strain PFK2, active compounds read low",0.962
same,normalized growth,"S. cerevisiae deletion strains, locus YMR223W, strain ubp8, active compounds read low",0.975
same,normalized growth,"S. cerevisiae deletion strains, locus YMR231W, strain pep5, active compounds read low",0.957
same,normalized growth,"S. cerevisiae deletion strains, locus YMR263W, strain SAP30, active compounds read low",1.02
same,normalized growth,"S. cerevisiae deletion strains, locus YMR307W, strain GAS1, active compounds read low",0.996
same,normalized growth,"S. cerevisiae deletion strains, locus YNL067W, strain RPL9B, active compounds read low",1.03
same,normalized growth,"S. cerevisiae deletion strains, locus YNL071W, strain lat1, active compounds read low",0.982
same,normalized growth,"S. cerevisiae deletion strains, locus YNL128W, strain TEP1, active compounds read low",1
same,normalized growth,"S. cerevisiae deletion strains, locus YNL153C, strain GIM3, active compounds read low",1.03
same,normalized growth,"S. cerevisiae deletion strains, locus YNL183C, strain NPR1, active compounds read low",0.507 (active)
same,normalized growth,"S. cerevisiae deletion strains, locus YNL209W, strain ssb2, active compounds read low",0.988
same,normalized growth,"S. cerevisiae deletion strains, locus YNL233W, strain BNI4, active compounds read low",1.02
same,normalized growth,"S. cerevisiae deletion strains, locus YNL248C, strain rpa49, active compounds read low",0.963
same,normalized growth,"S. cerevisiae deletion strains, locus YNL250W, strain rad50, active compounds read low",0.885 (active)
same,normalized growth,"S. cerevisiae deletion strains, locus YNL271C, strain bni1, active compounds read low",0.942
same,normalized growth,"S. cerevisiae deletion strains, locus YNL298W, strain CLA4, active compounds read low",0.91
same,normalized growth,"S. cerevisiae deletion strains, locus YNL307C, strain MCK1, active compounds read low",0.963
same,normalized growth,"S. cerevisiae deletion strains, locus YNL322C, strain KRE1 (second series), active compounds read low",0.895 (active)
same,normalized growth,"S. cerevisiae deletion strains, locus YNL322C, strain KRE1, active compounds read low",1.01
same,normalized growth,"S. cerevisiae deletion strains, locus YNR049C, strain mso1, active compounds read low",0.988
same,normalized growth,"S. cerevisiae deletion strains, locus YNR052C, strain pop2, active compounds read low",0.97
same,normalized growth,"S. cerevisiae deletion strains, locus YOL006C, strain TOP1, active compounds read low",1.07
same,normalized growth,"S. cerevisiae deletion strains, locus YOL012C, strain htz1",0.756
same,normalized growth,"S. cerevisiae deletion strains, locus YOL147C, strain pex11, active compounds read low",0.974
same,normalized growth,"S. cerevisiae deletion strains, locus YOR001W, strain rrp6, active compounds read low",1
same,normalized growth,"S. cerevisiae deletion strains, locus YOR061W, strain CKA2, active compounds read low",1
same,normalized growth,"S. cerevisiae deletion strains, locus YOR069W, strain VPS5, active compounds read low",1.01
same,normalized growth,"S. cerevisiae deletion strains, locus YOR070C, strain gyp1, active compounds read low",0.981
same,normalized growth,"S. cerevisiae deletion strains, locus YOR080W, strain dia2, active compounds read low",1
same,normalized growth,"S. cerevisiae deletion strains, locus YOR083W, strain WHI5, active compounds read low",0.898
same,normalized growth,"S. cerevisiae deletion strains, locus YOR106W, strain vam3, active compounds read low",0.925
same,normalized growth,"S. cerevisiae deletion strains, locus YOR136W, strain idh2, active compounds read low",0.963
same,normalized growth,"S. cerevisiae deletion strains, locus YOR144C, strain elg1, active compounds read low",0.98
same,normalized growth,"S. cerevisiae deletion strains, locus YOR184W, strain ser1, active compounds read low",0.986
same,normalized growth,"S. cerevisiae deletion strains, locus YOR231W, strain MKK1, active compounds read low",0.212 (active)
same,normalized growth,"S. cerevisiae deletion strains, locus YOR265W, strain rbl2, active compounds read low",0.993
same,normalized growth,"S. cerevisiae deletion strains, locus YOR270C, strain vph1, active compounds read low",0.999
same,normalized growth,"S. cerevisiae deletion strains, locus YOR290C, strain snf2, active compounds read low",0.95
same,normalized growth,"S. cerevisiae deletion strains, locus YOR316C, strain cot1, active compounds read low",0.989
same,normalized growth,"S. cerevisiae deletion strains, locus YPL051W, strain arl3, active compounds read low",0.953
same,normalized growth,"S. cerevisiae deletion strains, locus YPL055C, strain LGE1, active compounds read low",1.04
same,normalized growth,"S. cerevisiae deletion strains, locus YPL078C, strain atp4, active compounds read low",0.946
same,normalized growth,"S. cerevisiae deletion strains, locus YPL106C, strain sse1, active compounds read low",0.938
same,normalized growth,"S. cerevisiae deletion strains, locus YPL240C, strain hsp82, active compounds read low",1
same,normalized growth,"S. cerevisiae deletion strains, locus YPL241C, strain CIN2, active compounds read low",1.01
same,normalized growth,"S. cerevisiae deletion strains, locus YPL256C, strain CLN2, active compounds read low",0.238 (active)
same,normalized growth,"S. cerevisiae deletion strains, locus YPR119W, strain clb2, active compounds read low",0.993
same,normalized growth,"S. cerevisiae deletion strains, locus YPR141C, strain kar3, active compounds read low",0.967
same,normalized growth,"S. cerevisiae deletion strains, locus YPR163C, strain tif3, active compounds read low",0.981
same,normalized growth,"S. cerevisiae deletion strains, locus YPR167C, strain met16, active compounds read low",0.995
same,normalized growth,"S. cerevisiae deletion strains, strain wtn01, active compounds read low",0.998
same,normalized growth,"S. cerevisiae strains, strain wild type, active compounds read low",0.995
